Shiga inhibitor – inhibitors of Shiga toxin in Vero cells; inhibition, % at 38.7 µM; 9.2% of 290,000 active; AID 2315; Vero cells, Shiga toxin protein synthesis inhibition reporter; in the data active = inhibition mostly above about 28%, no sharp cut-off; inactive = mostly below about 43%; note: 0% is about no effect
Pf growth 48h – inhibits P. falciparum growth in the first generation, 48 h. Potency, µM (top dose mostly 28.7 µM), inactives show top-dose activity change, negative = inhibition, actives largely listed as inhibitors. P. falciparum luciferase growth in erythrocytes, 48 h. 5.9% of 310,000 active; note: potency is the fitted concentration of half-maximal effect; % is set by controls: 0 for no effect and ±100 for the full control effect
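Firefly luciferase activity from engineered P. falciparum reports growth; inhibitors lower the luminescent signal. Cultures contained 2% hematocrit erythrocytes at 0.1% final parasitemia.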
LmPK inhibitor – blocks Leishmania mexicana pyruvate kinase activity; AID 1721; Potency, µM (titrated, usually from 57.5 µM), inactives show top-dose activity change, negative = inhibition, hits mostly inhibitors; purified LmPK, Kinase-Glo ATP luminescence, 1 h; 0.37% of 290,000 active; note: potency is the fitted concentration of half-maximal effect; % is set by controls: 0 for no effect and ±100 for the full control effect
Target sequence (Q27686 whole entry, looked up): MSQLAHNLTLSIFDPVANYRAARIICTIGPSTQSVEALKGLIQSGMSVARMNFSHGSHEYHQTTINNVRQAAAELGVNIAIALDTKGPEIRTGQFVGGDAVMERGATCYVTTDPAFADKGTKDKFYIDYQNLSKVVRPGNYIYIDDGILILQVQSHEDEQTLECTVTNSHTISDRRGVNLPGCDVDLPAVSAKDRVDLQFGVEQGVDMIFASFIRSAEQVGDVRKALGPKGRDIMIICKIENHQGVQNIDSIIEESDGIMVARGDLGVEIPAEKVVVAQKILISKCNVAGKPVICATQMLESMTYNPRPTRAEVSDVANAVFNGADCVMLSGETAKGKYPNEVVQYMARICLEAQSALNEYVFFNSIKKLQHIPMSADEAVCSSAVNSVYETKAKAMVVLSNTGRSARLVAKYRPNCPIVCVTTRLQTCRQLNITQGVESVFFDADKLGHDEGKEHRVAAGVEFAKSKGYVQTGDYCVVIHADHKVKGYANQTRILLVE
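0.1 nM LmPK, 0.5 mM PEP, 0.1 mM ADP; 50 mM imidazole pH 7.2, 7 mM MgCl2, 50 mM KCl; 1 h RT. Kinase-Glo luminescence readout, normalized to no-enzyme (full inhibition) and uninhibited wells.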
CHX counter – affects cycloheximide protein synthesis inhibition readout, counter-screen. cell reporter, cycloheximide protein synthesis inhibition counterscreen. max response, %. 12% of 300,000 active. AID 2314; in the data active = max response mostly above about 13%, no sharp cut-off; inactive = mostly below about 14%; note: read at 38.3 µM for the half of the compounds with a filed dose; 0% is about no effect
Pf growth 96h – P. falciparum growth inhibition at 96 hour, primary screen for plastid delayed-death inhibitors | 6.9% of 320,000 active | P. falciparum luciferase reporter growth, 96 h | Potency, µM (series often up to 28.7 µM), for the others: at the top dose activity change, negative = inhibition, most hits filed as inhibitors; note: potency is the fitted concentration of half-maximal effect; % is set by controls: 0 for no effect and ±100 for the full control effect
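Plates of compound plus infected erythrocytes (2% hematocrit, 0.05% parasitemia final) incubate 96 hours, 37 C, 5% CO2. Detection reagent added; reduced luminescence from the parasites' luciferase reporter flags inhibition.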
* = called active by the depositor; [ ] = dose if it differs, or a comment. Most compounds without a hit are left out; they make up all but 22% or so of the library. Unless noted, calls come from the whole dose curve; as a rule, active = well fitted inhibition curve with a large enough effect; inconclusive = small, poorly fitted or top-dose-only effect, or another doubt; inactive = no such curve, though single readings can be large or run the other way.

CCN(CC)CCC(c1ccc(N(C)C)cc1)c1c(OC)cc(OC)c2c(C)cc(=O)oc12 (stereo not given) was read as Shiga inhibitor -12 and CHX counter -5.
For O=C(NC(=S)Nc1cc(C(F)(F)F)ccc1Cl)c1ccccc1 the results were Shiga inhibitor 17, Pf growth 48h 22%, LmPK inhibitor -5%, CHX counter -3 and Pf growth 96h inconclusive.
Screening Cc1ccnc(NC(=O)CCc2c[nH]c3ccccc23)c1 returned Shiga inhibitor 91*, Pf growth 48h 100%, LmPK inhibitor 1%, CHX counter 40* and Pf growth 96h 86%.
For CN1CCN(S(=O)(=O)c2ccc(NC(=O)Nc3cccc(Cl)c3)cc2)CC1 the results were Shiga inhibitor 11, Pf growth 48h 2.9µM*, LmPK inhibitor 0%, CHX counter 16* and Pf growth 96h 2%.
Screening O=C(O)CCCCCN1C(=O)C2CCCCC2C1=O (stereo not given) returned Shiga inhibitor -3, Pf growth 48h 4%, LmPK inhibitor -6%, CHX counter -2 and Pf growth 96h 9.3µM*.
For Cc1cc(C)c(C#N)c(SCc2ccccc2C)n1 the results were Shiga inhibitor 2, Pf growth 48h -20%, LmPK inhibitor 1%, CHX counter 0 and Pf growth 96h inconclusive.
Screening CC(C)CCC(C(=O)O)C(C)CC(=O)NC1CCCCC1 (stereo not given) returned Shiga inhibitor -9, Pf growth 48h 5%, LmPK inhibitor 0%, CHX counter -3 and Pf growth 96h -1%.
`OC(CNCc1ccccc1)(c1ccccc1)c1ccccc1` gave Shiga inhibitor 8, Pf growth 48h 13µM*, LmPK inhibitor -3%, CHX counter 7 and Pf growth 96h 8.3µM*.
Screening CCOc1ccc2nc(C)cc(Nc3ccc4c(c3)OCCO4)c2c1 returned Shiga inhibitor 35, Pf growth 48h inconclusive, LmPK inhibitor 1%, CHX counter 21 and Pf growth 96h 2.6µM*.
`N#CC(=Cc1ccc(O)cc1)C(N)=C(C#N)C#N` gave Pf growth 48h 0% and Pf growth 96h 3%.
For CC(C)CN(Cc1cc2ccccc2[nH]c1=O)C(=O)c1cccnc1 the results were Shiga inhibitor -7, Pf growth 48h -11%, LmPK inhibitor 0%, CHX counter -2 and Pf growth 96h -16%[5.75 µM].
Screening COc1ccc(C2C(C#N)=C(C)NC(C)=C2C(=O)OC(C)C)c(OC)c1 (stereo not given) returned Shiga inhibitor -13, Pf growth 48h 7.4µM*, LmPK inhibitor -7%, CHX counter 10 and Pf growth 96h 4.7µM*.
Screening Cc1ccc(NC(=O)C(=O)c2ccc(C)cc2)cc1 returned Shiga inhibitor 67, Pf growth 48h 268%, LmPK inhibitor -5%, CHX counter 57* and Pf growth 96h 144%.
CCCc1cc(=O)[nH]c(SCC(=O)N(CC)c2c(N)n(Cc3ccccc3)c(=O)[nH]c2=O)n1 was read as Pf growth 48h 30% and Pf growth 96h 18%.
Screening Cc1ccc(-n2c(SCC(=O)NCc3ccco3)nc3c(sc4ccccc43)c2=O)cc1 returned Shiga inhibitor 119*, Pf growth 48h inconclusive, LmPK inhibitor 3%, CHX counter 53* and Pf growth 96h -28%.
For CCCCNC(=O)c1cc2ccccc2s1 the results were Shiga inhibitor 71*, Pf growth 48h 67%, LmPK inhibitor 3%, CHX counter 38* and Pf growth 96h -22%.
Screening O=c1cc(N2CCN(c3ccc(F)cc3)CC2)[nH]c(=O)n1C1CCCCC1 returned Shiga inhibitor -21, Pf growth 48h -6%, LmPK inhibitor 1%, CHX counter -2 and Pf growth 96h 92%.
CC(C)Cn1c(N2CCN(CC(=O)Nc3ccc(Cl)cc3)CC2)nc2ccccc21 was read as Shiga inhibitor -10, Pf growth 48h 9%, LmPK inhibitor 1%, CHX counter 4 and Pf growth 96h 27%.
`OCCOCCNc1ncnc2c1cnn2-c1ccc(Cl)cc1` gave Shiga inhibitor 1, Pf growth 48h 3.3µM*, LmPK inhibitor 1% and CHX counter -2.
c1ccc(Cn2c(SCCN3CCOCC3)nnc2-c2cccnc2)cc1 was read as Shiga inhibitor 31, LmPK inhibitor 3%, CHX counter 15 and Pf growth 96h 10µM*.
For CCOc1ccc(C(=O)N(Cc2ccccc2)c2cccc(C)c2)cc1OC the results were Shiga inhibitor -5, Pf growth 48h -4%, LmPK inhibitor -6%, CHX counter -3 and Pf growth 96h -41%.
CCCCn1nnc(N(C(=O)c2cccs2)C(=O)c2cccs2)n1 was read as Shiga inhibitor 86*, Pf growth 48h 47%, LmPK inhibitor -5%, CHX counter 37* and Pf growth 96h 11%.
Screening CC(Sc1nc2ccccc2s1)C(=O)NCc1ccc2c(c1)OCO2 (stereo not given) returned Shiga inhibitor active, Pf growth 48h 34%, LmPK inhibitor -1%, CHX counter 20* and Pf growth 96h 17%.
For CN(C)c1ccc(C2Nc3ccccc3C(=O)N2NS(C)(=O)=O)cc1 (stereo not given) the results were Shiga inhibitor 20, Pf growth 48h 11%, LmPK inhibitor -3%, CHX counter 15* and Pf growth 96h inconclusive.
`CC(Cc1ccc(Cl)cc1)N1CCC(n2nccc2NC(=O)C2CCCC2)CC1` (stereo not given) gave Shiga inhibitor -4, Pf growth 48h 10µM*, LmPK inhibitor 0%, CHX counter -3 and Pf growth 96h inconclusive.
For Cn1c(CNC(=O)c2ccco2)nnc1SCC(=O)N1CCN(c2ccccc2F)CC1 the results were Shiga inhibitor -19, Pf growth 48h inconclusive, LmPK inhibitor 6%, CHX counter 9 and Pf growth 96h inconclusive.
`CC(C)C(NC(=O)c1c(F)cccc1F)C(=O)OCN1C(=O)c2ccccc2C1=O` (stereo not given) gave Pf growth 48h -1% and Pf growth 96h 4%.
Screening COC(=O)C(=O)C/C(=N/Nc1ncnc2ccccc12)c1ccc(Cl)cc1 returned Shiga inhibitor 86*, Pf growth 48h 15%, LmPK inhibitor 2%, CHX counter 27* and Pf growth 96h inconclusive.
O=C(CC(=O)c1ccccc1)Nc1ccc2c(c1)OCCO2 was read as Shiga inhibitor 74*, Pf growth 48h 50%, LmPK inhibitor -15%, CHX counter 43* and Pf growth 96h 86%.
`Cc1ccc(NS(=O)(=O)c2ccc(C)c(C(=O)NCC(c3ccccc3)N(C)C)c2)cc1` (stereo not given) gave Pf growth 48h inconclusive and Pf growth 96h -20%.
